Bioassay records as filed in PubChem.
Only some compounds are listed: those with a hit (about 3.6% of all), similar ones and a draw of the others.
Pf apPOL block: Pf-apPOL DNA polymerase inhibition; 210,000 compounds, 0.25% hits; Recombinant Pf-apPOL, molecular beacon fluorescence, 1.5 h; inhibition, % at 10 µM
mHTT-CaM PPI inh: mHTT-calmodulin interaction abrogation | P42858 | AlphaScreen His-mHTT/GST-CaM binding, luminescence | inhibition, % at 15 µM | 190,000 compounds, 3.6% hits | AID 1671202
Hits are given with their value; i = inactive; nt = no result shown. Cut-off read from the data, not from the text of the source: active = inhibition above about 50%; inactive = the rest.

SMILES	Pf apPOL block	mHTT-CaM PPI inh
O=C(C1CC1)N1CCc2cc(Br)cc(S(=O)(=O)NCc3ccccc3)c21	i	i
Cc1nc(-c2ccccc2)sc1C(=O)N1CCC(CC(=O)NC2CCCCC2)CC1	i	i
O=C(NCc1ccc2c(c1)OCO2)Nc1ccccc1	i	i
Cc1ccc(C(=O)N2CCN(c3nc(CN4CCCC4)cs3)CC2)cc1C	i	69
NC(=O)N1c2ccccc2C=Cc2ccccc21	i	nt
COc1ccccc1NC(=O)c1c(NCc2ccccn2)sc2c1CCCCC2	i	73.0
Oc1ccccc1C(Nc1nccs1)c1ccc2cccnc2c1O (configuration not stated)	i	100
CC(C)COc1ccc(C(=O)Nc2ccc3oc(-c4ccncc4)nc3c2)cc1	i	i
Cc1ccc(Nc2nc(-c3ccccc3)cs2)cc1	i	64
Cc1ccc2[nH]c3c(c2c1)CCCC3NCCCO (configuration not stated)	i	i
COc1cc(/C=C2\NC(=O)NC2=O)cc(Cl)c1OCc1cccc(C(=O)O)c1	i	i
O=C(Nc1nc2nccc(-c3ccccc3)n2n1)c1ccccc1	i	i
Cc1cccc(Sc2nccnc2N2CCCC(C(=O)N3CCCC3)C2)c1 (configuration not stated)	i	i
CCOc1ccc(CNC(=O)CCCc2cn(C)c3ccccc23)cc1OC	i	i
O=C(CSc1cn(Cc2ccccc2Cl)c2ccccc12)N1CCCCC1	i	53
CC(=O)Nc1ccc2c(c1)C1C=CCC1C(C(=O)O)N2 (configuration not stated)	i	89
O=[N+]([O-])c1cc(CN2CCOCC2)c(O)c2ncccc12	i	100
O=C(O)c1cn(-c2ccc(F)cc2[N+](=O)[O-])c(=O)c2ccccc12	i	i
COc1cccc(/C=C2/SC(=Nc3ccccc3Cl)NC2=O)c1OC	i	i
COc1ccc(NC(=O)CN2C(=O)C(c3ccccc3)=NC23CCC(C)CC3)cc1Cl (configuration not stated)	i	i
CC(C)CN1CC23C=CC(O2)C(C(=O)O)C3C1=O (configuration not stated)	i	i
O=[N+]([O-])c1cc(Cl)ccc1NCCCNS(=O)(=O)c1ccccc1	i	53
COc1ccc(C=C2Oc3cc(OCC(C)=O)ccc3C2=O)c(OC)c1OC	i	i
C=CC(=O)Nc1ccc(-c2nc3ccc(NC(=O)C=C)cc3[nH]2)cc1	i	i
Cc1ccc2oc(C(=O)N3CCN(c4cccc(C(F)(F)F)c4)CC3)cc2n1	i	72
SMILES	Pf apPOL block	mHTT-CaM PPI inh
Cc1nn(CC(O)COC(c2ccccc2)c2ccccc2)c(C)c1Br (configuration not stated)	i	99
Cc1ccc(C)c(S(=O)(=O)N=C2C=CC(=O)C(Br)=C2)c1	i	65
O=C1CN(S(=O)(=O)c2ccc3[nH]c4c(c3c2)CCCC4)c2ccccc2N1	i	74
Cc1[nH]nc(-c2ccc(O)c(O)c2O)c1Oc1ccccc1	i	97
Cc1ccc2c(CN3CCC(C)CC3)cc(=O)oc2c1	i	i
Cc1cc(=O)n(CC(=O)N2CCc3ccccc32)c(N)n1	i	i
COc1ccc(NC(=O)C2CCCN(c3nccnc3Sc3ccccc3)C2)cc1 (configuration not stated)	i	i
CCOc1ccc(CCNC(=O)Cc2cn(C)c3ccccc23)cc1OCC	i	i
COc1ccc(C)cc1-n1cnc2cc(C(=O)NC3CCCCC3C)ccc21 (configuration not stated)	i	66
CSc1ccccc1NC(=O)C1CN(c2nc3ccccc3s2)C1	i	i
CCCCCCNC(=O)N1C/C=C\C(c2ccc(OC)cc2)N(Cc2ccc(F)cc2)C(=O)C1 (configuration not stated)	i	i
Cn1c(SCc2ccc(Cl)cc2)nnc1-c1cccc(NC(=O)c2ccccc2Cl)c1	i	i
COc1ccc(C(=O)C(C)OC(=O)c2cc3cc([N+](=O)[O-])ccc3oc2=O)cc1 (configuration not stated)	i	i
O=C(Cn1ccc2ccc(N3CCCCCC3)nc21)NC1CCCCC1	i	50.2
COc1cc(C=O)cc(Cl)c1OCc1cccc(F)c1	i	i
O=C(Nc1c2c(nn1-c1ccc([N+](=O)[O-])cc1)CSC2)c1ccc([N+](=O)[O-])cc1	i	i
Clc1cccc(CN2CCCN(c3ncccc3-c3nc(C4CC4)no3)CC2)c1	i	i
CCOc1ccc(S(=O)(=O)N(CC(=O)NC2CC2)c2ccccc2)cc1	i	i
COc1ccc(Nc2nc(Nc3ccc(O)cc3)nc(C)c2[N+](=O)[O-])cc1	i	78
O=S(=O)(N(Cc1ccccc1)[C@H](CO)Cc1ccccc1)N(Cc1ccccc1)[C@H](CO)Cc1ccccc1	i	i
COc1nccnc1NS(=O)(=O)c1ccc(NC(=O)c2ccccc2Cl)cc1	i	i
CCCCC[C@H](C)N1C[C@H](COCc2ccccc2)Oc2cc(N3CC[C@@H](O)C3)ccc2S1(=O)=O	i	92
CCN(CCNC(=O)c1c[nH]n2c(=O)c(Cc3ccccc3F)c(C)nc12)c1ccccc1	i	79
Cc1cc2c(c(C)c1Br)C(c1ccc3c(c1)OCO3)CC(=O)O2 (configuration not stated)	i	i
C[C@@]12CCC=C[C@H]1[C@H](c1ccc3ccccc3c1)N(Cc1ccccc1)C2=O	i	82.1
